From PubChem BioAssay AID1637 (Sanford-Burnham Center for Chemical Genomics, 2009)
Fewer than 10 of roughly 3,700 compounds were called active. How the calls were made is not given here. These entries were drawn from the full list.

Experiment: NMR binding screen, influenza A RNA promoter, Kd (AID 1637)
Conditions: NMR binding to influenza A RNA promoter

| SMILES | Kd |
| --- | --- |
| O=S(=O)(O)c1cc[n+]([O-])cc1 | > 4 mM (inactive) |
| O=S1(=O)CCC2CC=CCC21 (stereo not given) | > 4 mM (inactive) |
| CCN1CCC(NC2CCC(O)CC2)CC1 (stereo not given) | > 4 mM (inactive) |
| NC(=S)NC(=O)CN1C(=O)c2ccccc2C1=O | > 4 mM (inactive) |
| COc1ccc2c(c1)c1n[nH]c(=S)nc1n2C | > 4 mM (inactive) |
| CC(C)(C)NC(=O)CN1C(=O)c2ccccc2S1(=O)=O | > 4 mM (inactive) |
| OCc1cccc2c1OCCO2 | > 4 mM (inactive) |
| O=S1(=O)NC(=NCc2ccco2)c2ccccc21 | > 4 mM (inactive) |
| NC(=O)C1CCN(C(=O)c2ccccc2)CC1 | > 4 mM (inactive) |
| COc1ccc(NC2=NCC(C)S2)cc1 (stereo not given) | > 4 mM (inactive) |
| Cn1cnc2cc(NC(=O)c3ccco3)ccc21 | > 4 mM (inactive) |
| NC(=O)CSc1ccc2nnc(-c3ccccc3)n2n1 | > 4 mM (inactive) |
| NC(=O)Cn1nnc(-c2ccc(C(F)(F)F)cc2)n1 | > 4 mM (inactive) |
| Cc1cc(C)n(S(=O)(=O)c2cc(C)c(C)cc2C)n1 | > 4 mM (inactive) |
| CC(=O)Nc1cc(C(N)=O)cc(C(N)=O)c1 | > 4 mM (inactive) |
| O=C(Nc1cccnc1)N1CCOCC1 | > 4 mM (inactive) |
| O=C(O)c1coc2c1C(=O)CCC2 | > 4 mM (inactive) |
| CSc1ncc(C(=O)O)n1Cc1ccccc1 | > 4 mM (inactive) |
| CN(c1ccccc1C(=O)N1CCCC1)S(C)(=O)=O | > 4 mM (inactive) |
| O=c1[nH]cc(NCc2ccccc2)c(=O)[nH]1 | > 4 mM (inactive) |
| CCN1CC2(C)CC[C@H](OC)[C@]34C2[C@H](O)C2(OCO[C@@]25C[C@H](OC)[C@H]2C[C@]3(O)C5[C@H]2O)C14 | > 4 mM (inactive) |
| Cc1nnsc1C(=O)O | > 4 mM (inactive) |
| O=C1NC(=O)/C(=C\c2ccncc2)S1 | > 4 mM (inactive) |

| SMILES | Kd |
| --- | --- |
| CS(=O)(=O)c1ccccc1C(=O)Nc1nccs1 | > 4 mM (inactive) |
| CNC(=O)c1cc(C)c(-c2ccccc2)s1 | > 4 mM (inactive) |
| Cc1[nH]c2ccccc2c1C(=O)CSc1ncn[nH]1 | > 4 mM (inactive) |
| Oc1ccc(C2SCCS2)cc1 | > 4 mM (inactive) |
| NC(=O)c1ccc(NC(=O)C2CC2)cc1 | > 4 mM (inactive) |
| C[C@@H]1OC(O[C@H]2[C@H](OC(=O)[C@]34CCC(C)(C)CC3C3=CCC5[C@@]6(C)CC[C@H](OC7O[C@@H](C)[C@H](O[C@@H]8OC[C@@H](O)[C@H](O)[C@H]8O)[C@@H](O)[C@H]7O)C(C)(C)C6CC[C@@]5(C)[C@]3(C)CC4O)OC[C@H](O)[C@H]2O)[C@H](O)[C@H](O)[C@H]1O[C@@H]1O[C@H](CO)[C@@H](O)[C@H](O)[C@H]1O (stereo not given in full) | > 4 mM (inactive) |
| c1cc2n(c1)CCNC2c1ccncc1 (stereo not given) | > 4 mM (inactive) |
| Nc1ncnc(NCc2cccnc2)c1[N+](=O)[O-] | > 4 mM (inactive) |
| C=C(C)[C@@H]1CC[C@]2(CO)CC[C@]3(C)[C@H](CCC4[C@@]5(C)CC[C@H](O)C(C)(C)C5CC[C@]43C)C12 (stereo not given in full) | > 4 mM (inactive) |
| C=CCCCCCCCCCCCC(O)CC(O)CO (stereo not given) (tested in a mixture with another compound) | > 4 mM (inactive) |
| CCSc1nc(N)c(NC(=O)c2ccco2)c(=O)[nH]1 | > 4 mM (inactive) |
| CN1C(=O)C2CC=C(Cl)CC2C1=O (stereo not given) | > 4 mM (inactive) |
| CCOC(=O)CNc1ncnc2c1nnn2CC | > 4 mM (inactive) |
| Cn1nc(C(=O)N2CCCC2)c2ccccc2c1=O | > 4 mM (inactive) |
| CCCN1CCC(N2CCC(O)CC2)CC1 | > 4 mM (inactive) |
| [O-][n+]1onc2c1CCc1c-2nc(-c2ccccc2)n1O | > 4 mM (inactive) |
| CS(=O)(=O)N1CCN(C(=O)Cc2cccs2)CC1 | > 4 mM (inactive) |
| O=C(NN1CCOCC1)c1ccccc1F | > 4 mM (inactive) |
| Nc1ccc(-n2cccn2)cc1 | > 4 mM (inactive) |
| COc1cccc(N2CCNCC2)c1 | > 4 mM (inactive) |
| CN1C(=O)/C(=C/c2ccc(O)cc2O)SC1=S | > 4 mM (inactive) |
| C(=N\c1nccs1)/c1cccnc1 | > 4 mM (inactive) |
| NC(=S)CN1CCCC1=O | > 4 mM (inactive) |

| SMILES | Kd |
| --- | --- |
| O=C(NCc1ccccc1Br)c1ccco1 | > 4 mM (inactive) |
| Nc1nc(-c2ccc(O)cc2)cs1 | > 4 mM (inactive) |
| O=C(c1ccncc1)c1ccc(Br)cc1 | > 4 mM (inactive) |
| CC1=NNC(=O)C1CCc1ccncc1 (stereo not given) | > 4 mM (inactive) |
| CC1=NN(c2ccc(C)cc2)C(=O)C1 | > 4 mM (inactive) |
| Cn1ccnc1C(O)c1ccccc1 (stereo not given) | > 4 mM (inactive) |
| CC1(C)CC2(C)N(N)C(=O)CN2C(=S)N1 (stereo not given) | > 4 mM (inactive) |
| CN1CCN(CC(=O)N2CCc3ccccc32)CC1 | > 4 mM (inactive) |
| O=C(O)CSCc1ccc(Cl)cc1 | > 4 mM (inactive) |
| O=C(CC1SC(=O)NC1=O)Nc1nccs1 (stereo not given) | > 4 mM (inactive) |
| NS(=O)(=O)c1ccc(NC(=O)C2CC2)cc1 | > 4 mM (inactive) |
| O=C1C2CC=CCC2C(=O)N1c1ccccc1O (stereo not given) | > 4 mM (inactive) |
| CCCC(=O)N1CCSCC1 | > 4 mM (inactive) |
| CS(=O)(=O)NC1CCN(Cc2ccccc2)CC1 | > 4 mM (inactive) |
| CC(=O)Nc1cccc(NC(=O)c2cccnc2)c1 | > 4 mM (inactive) |
| CC(C)=NNC(=O)C(=O)Nc1ccc(F)cc1 | > 4 mM (inactive) |
| Nc1ncnc(Nc2ccccc2C(F)(F)F)n1 | > 4 mM (inactive) |
| O=C(NCc1ccc2c(c1)OCO2)c1cccs1 | > 4 mM (inactive) |
| CCc1ccccc1NC(=O)c1cnccn1 | > 4 mM (inactive) |
| COC(=O)Nc1nnc(-c2ccncc2)s1 | > 4 mM (inactive) |
| Nc1ccc2nsnc2c1 | > 4 mM (inactive) |
| Cc1nn(C)c(Cl)c1C(O)c1c(C)nn(C)c1Cl | > 4 mM (inactive) |
| Cc1occc1C(=O)NCc1ccccn1 | > 4 mM (inactive) |

| SMILES | Kd |
| --- | --- |
| COc1cc(OC)c2c(=O)c(OC)c(-c3ccc(OC)c(OC)c3)oc2c1 | > 4 mM (inactive) |
| COc1c(O)cc2c(c1O)[C@H]1O[C@H](CO)[C@@H](O)[C@H](O)[C@@H]1OC2=O | > 4 mM (inactive) |
| CC1(c2ccncc2)NC(=O)NC1=O (stereo not given) | > 4 mM (inactive) |
| CCN1CCn2c1nc(N1CCOCC1)nc2=O | > 4 mM (inactive) |
| O=C(Nc1nccs1)c1ccc(=O)[nH]n1 | > 4 mM (inactive) |
| COc1ccc(/C=C2/NC(=S)NC2=O)cc1 | > 4 mM (inactive) |
| NC(C(=O)O)C(O)c1ccccc1 (stereo not given) | > 4 mM (inactive) |
| CC1=NN2C(=N)/C(=C\c3cccs3)C(=O)N=C2S1 | > 4 mM (inactive) |
| O=C(Cc1ccc(F)cc1)Nc1ncccn1 | > 4 mM (inactive) |
| CCCCN1C(=O)C2CC/C(=N/O)CC2C1=O (stereo not given) | > 4 mM (inactive) |
| NS(=O)(=O)c1ccccc1Cl | > 4 mM (inactive) |
| O=c1[nH]c(O)c(C=NCc2cccs2)c(=O)[nH]1 | > 4 mM (inactive) |
| CC(C)=NNC(=O)C(=O)NC(C)(C)C | > 4 mM (inactive) |
| CCC1(CC)C(=O)N=C(N)NC1=O | > 4 mM (inactive) |
| Cc1c(N=Cc2ccco2)c(=O)n(-c2ccccc2)n1C | > 4 mM (inactive) |
| COc1cc(/C=C2/NC(=S)NC2=O)cc(Cl)c1O | > 4 mM (inactive) |
| Nc1ccc(-n2cccc2)cc1 | > 4 mM (inactive) |
| Nc1cccc(NC(=O)c2cccs2)c1 | > 4 mM (inactive) |
| Nc1nonc1-c1nc2ccccc2[nH]1 | > 4 mM (inactive) |
| CCOC(=O)c1ccc2c(c1)nnn2C | > 4 mM (inactive) |
| O=C(O)C1NCCc2ccccc21 (stereo not given) | > 4 mM (inactive) |
| Cc1c(/C=N\n2cnnc2)c2ccccc2n1C | > 4 mM (inactive) |
| NC(=O)CSc1ccc(Br)cc1 | > 4 mM (inactive) |

| SMILES | Kd |
| --- | --- |
| CCN=Cc1c(O)n(-c2ccccc2C)c(=O)[nH]c1=O | > 4 mM (inactive) |
| O=c1c2ccccc2oc2ccc(O)cc12 | > 4 mM (inactive) |
| O=C(O)c1cccc2c1OCCCO2 | > 4 mM (inactive) |
| CC(=O)NC(NC(C)=O)c1ccccc1 | > 4 mM (inactive) |
| O=C1CSC(=Nc2ccccc2[N+](=O)[O-])N1 | > 4 mM (inactive) |
| NC1CS(=O)(=O)CC1O (stereo not given) | > 4 mM (inactive) |
| O=C(c1ccccc1)c1ccc(N2CCNCC2)cc1 | > 4 mM (inactive) |
| CC(=O)c1cccc(N=C2NC(=O)CS2)c1 | > 4 mM (inactive) |
| Cc1cccc(N2C(=O)CCC2=O)n1 | > 4 mM (inactive) |
| Cc1ccccc1NC(=O)C1CC(=O)N=C(N)S1 (stereo not given) | > 4 mM (inactive) |
| CS/C(N)=C\C(C)=O | > 4 mM (inactive) |
| NC(=O)CC(=O)NC12CC3CC(CC(C3)C1)C2 | > 4 mM (inactive) |
| NS(=O)(=O)c1ccc(NC(=O)C(F)(F)F)cc1 | > 4 mM (inactive) |
| NCc1ccc(-c2ccccn2)s1 | > 4 mM (inactive) |
| Cc1ccccc1C(=O)Nn1cnnc1 | > 4 mM (inactive) |
| CCc1noc(C)c1C(=O)N1CCCC1 | > 4 mM (inactive) |
| O=C(CSc1ncn[nH]1)c1ccccc1 | > 4 mM (inactive) |
| CN(C)S(=O)(=O)NCc1ccc2c(c1)OCO2 | > 4 mM (inactive) |
| COC(=O)c1ccc2nc[nH]c2c1 | > 4 mM (inactive) |
| CNS(=O)(=O)c1cccs1 | > 4 mM (inactive) |
| Fc1ccc(-c2n[nH]c(=S)n2CC2CCCO2)cc1 (stereo not given) | > 4 mM (inactive) |
| Cc1cc(N2C(=O)CCC2=O)n(-c2ccccc2)n1 | > 4 mM (inactive) |
| c1cnc(N2CCNCC2)nc1 | > 4 mM (inactive) |
